# Results taken from ChEMBL document CHEMBL1201862, “PubChem BioAssay data set” (2004).
# Screen size: about 54,000 sequences; about 2,800 (5.2%) were called active. No stated cut-off is given here; in the data, active = GI50 up to about 1.1 µM and inactive = higher. This excerpt belongs to a sample that is enriched for actives. Measured potencies and affinities stand elsewhere.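 Method: 48-hour compound exposure of cells in 96-well plates, five concentrations, linear interpolation of endpoints. At the GI50, growth is halved.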
# Test system: NCI-H226
# Test: NCI tumour cell line growth inhibition, 48 h
row,Substance,GI50 [nM]
1,"TRIBUTYLCHLOROSTANNANE, CHEMBL1088186",210
